Bioassay records (PubChem BioAssay)
A selection: hits, their analogues and other compounds. The true share with any hit is near 1.1%.
PKA-R1A act = PKA-R1A complex activation. P00514+P68181. PKA-R1A dissociation, Cy5-IP20 fluorescence polarization; scaled: DMSO 0%, 113 µM cGMP 100%. activation, % at 11.4 µM. hit rate 0.083% among 340,000. AID 504707;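 active = percent activation above the mean of all tested compounds plus 3 SD, cut at about 19% in these data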;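 note: higher means more PKAc released from R1A so a rise in polarization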
bovine MsrA act = activates bovine MsrA enzyme; activation, % at 10.6 µM; purified bovine MsrA, absorbance read-out; hit rate 0.3% among 360,000; in the data active = activation above about 7.5%;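 note: 0% = vehicle and 100% = reference activator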
MsrA inh = inhibits bovine methionine sulfoxide reductase A; purified bovine MsrA, absorbance read-out; inhibition, % at 15.5 µM; hit rate 0.75% among 360,000;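 note: 0% = vehicle wells with enzyme and 100% = reference inhibitor wells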
PKA-R2B act = activators of human PKA-R2B complex. P22694+P31323. PKA-R2B holoenzyme dissociation, Cy5-IP20 fluorescence polarization; R2B truncated from residue 108, S112A mutant; 0% DMSO only, 100% 113 µM cGMP. activation, % at 11.4 µM. hit rate 0.079% among 340,000. AID 504700;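 active = activation above a cutoff set at the mean over all compounds plus 3 SD, cut at about 18% in these data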;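 note: higher means more holoenzyme dissociation and a rise in polarization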
Target sequence (P31323 whole entry, looked up, other chains not shown, the tested form may be a part): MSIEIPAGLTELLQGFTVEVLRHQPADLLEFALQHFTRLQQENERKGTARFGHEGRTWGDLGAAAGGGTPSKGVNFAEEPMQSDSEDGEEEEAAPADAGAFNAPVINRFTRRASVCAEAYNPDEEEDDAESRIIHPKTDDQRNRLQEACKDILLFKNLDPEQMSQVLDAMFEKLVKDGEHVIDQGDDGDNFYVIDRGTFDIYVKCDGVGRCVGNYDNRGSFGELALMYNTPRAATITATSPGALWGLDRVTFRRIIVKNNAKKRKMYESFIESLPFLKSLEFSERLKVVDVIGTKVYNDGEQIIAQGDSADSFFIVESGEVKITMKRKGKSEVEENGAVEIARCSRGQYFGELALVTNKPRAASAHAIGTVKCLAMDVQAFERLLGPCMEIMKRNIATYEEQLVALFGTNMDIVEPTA
MsrA conf = bovine MsrA inhibition, confirmed; inhibition, % at 15.5 µM; hit rate 41% among 2,300; purified bovine MsrA, absorbance read-out; shares compounds with MsrA inh; AID 651822;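 note: coupled to thioredoxin reductase with NADPH and selenocystamine and DMSO as substrate; 0% = vehicle only and 100% = full effect of reference inhibitor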
The depositor's hits bear a star; nt = no result shown. Cut-off read from the data, not from the text of the source, unless noted: active = inhibition above about 4.5%; inactive = the rest.

SMILES	PKA-R1A act	bovine MsrA act	MsrA inh	PKA-R2B act	MsrA conf
Cc1ccnc(NC(=O)c2cccc(OC(F)F)c2)n1	-4	-3	0	2	nt
O=C(O)c1ccc(N/N=C/c2ccc3nccnc3c2)cc1	-5	-8	4.8*	2	3
COc1cc(OC)c(OC)cc1/C=N/NC(=O)c1cnccn1	-7	-2	6.2*	-11	4
COC(=O)c1cc2c(c3c4cc(F)ccc4n(S(=O)(=O)c4ccc(C)cc4)c13)C(=O)N(c1ccc(OC)cc1)C2	nt	nt	0	nt	nt
Cc1cc(NCCc2c[nH]c3ccccc23)ccc1Nc1cccnc1	nt	nt	0	nt	nt
O=C(O)c1ccc(N/N=C/c2ccncc2)cc1	-5	-6	5.7*	0	4
O=C(O)c1ccc(NC2=C/C(=N/S(=O)(=O)c3ccccc3)c3ccccc3C2=O)cc1	-6	-2	65*	2	63*
Cc1csc2ncc(C(=O)N3CCCc4ccccc43)c(=O)n12	5	-3	4.7*	-8	3
CC(C)(C)S(=O)N1Cc2cc(CO)cc(CCO)c2[C@@H]1CCO (some centres undefined)	-2	0	-1	2	nt
COc1ccc(C(=O)N/C(=C\c2cn(C)c3ccccc23)C(=O)NCCCN2CCOCC2)cc1OC	13	-5	5.7*	-9	4
CN(C)c1cccc(NC2=CC(=[N+]3CCOCC3)CC(C)(C)C2)c1	-3	-6	4.8*	-2	5.2*
CCOc1ccc(C2=Nn3c(nnc3-c3ccccc3OC)SC2)cc1	-6	-1	0	3	nt
CCN(CC)S(=O)(=O)c1ccc(N=Cc2c(C)c(C#N)c(=O)n(C)c2O)cc1	18	-2	5.1*	11	7.3*
Nc1ccn([C@@H]2O[C@H](C(=O)NCC(=O)N3CCOCC3)[C@@H](O)[C@H]2O)c(=O)n1	nt	nt	0	nt	nt
COc1ccc(C2CC(=O)C(c3ccc(C(F)(F)F)cc3)=CN2Cc2ccccc2)cc1 (centres undefined)	nt	nt	2	nt	nt
CC(=O)N1C[C@@H](CO)[C@@H](N(C)C(=O)/C=C/c2ccccc2)C[C@H]1c1ccccc1	nt	nt	2	nt	nt
O=C(CN1C(=O)S/C(=C/C=C/c2ccccc2)C1=O)Nc1ccc(C(=O)O)cc1	-6	-4	5.3*	-2	5.8*
COc1cc(/C=N/NC(=S)Nc2cccc(C(=O)O)c2)ccc1O	2	-6	5.1*	-4	5.6*
CCc1[nH]nc(C(=O)NC2CCCN(Cc3ccccc3F)C2)c1C (centres undefined)	-10	-2	0	2	nt
CCOC(=O)c1ccc2cccc(C)n2c1=O	0	-10	nt	-3	nt
CCOc1ccc2nc(N3C(=O)CNC3=S)sc2c1	0	-5	7.3*	2	4.6*
CNS(=O)(=O)c1cccc(C(=O)OCCCOC(=O)c2cccc(S(=O)(=O)NC)c2)c1	0	-2	0	-2	nt
COc1ccc(COC(=O)CCCN=C2NS(=O)(=O)c3ccccc32)cc1F	0	-6	-1	0	nt
O=C(O)COc1ccccc1/C=N/NC(=O)/C(=C\c1ccc2c(c1)OCO2)NC(=O)c1ccccc1	-7	-6	5.5*	0	4
Cc1ccccc1-c1n[nH]c(=S)n1/N=C/C=C/c1ccco1	-4	0	4.7*	-5	5
SMILES	PKA-R1A act	bovine MsrA act	MsrA inh	PKA-R2B act	MsrA conf
CCOc1ccc(C2C(C#N)=C(N)Oc3nc[nH]c(=O)c32)cc1 (centres undefined)	1	-8	0	-16	nt
O=C(c1ccco1)N(CCO)Cc1cc2cc3c(cc2[nH]c1=O)OCO3	-8	-1	6.1*	-5	3
O=C(NCC1CCN(C(=O)C(=O)c2cccs2)CC1)c1ccncc1	nt	nt	0	nt	nt
O=C(O)CC1S/C(=N/N=C/c2ccc(-c3ccccc3[N+](=O)[O-])o2)NC1=O (centres undefined)	9	-4	4.9*	-2	4
CCOC(=O)c1cnc(SC)nc1Sc1ccccc1Cl	7	-5	8.2*	-7	3
O=C(C1=C(O)C(=O)N(CCOCCO)C1c1cccc([N+](=O)[O-])c1)c1cccs1 (centres undefined)	-4	-8	5.0*	-4	4
CN(C(=O)c1ccc(NC(=O)Cc2cccc(NC(=O)C3CCCN(C(=O)C4CCCCC4)C3)c2)cc1)C1CCCC1 (centres undefined)	2	-2	-1	-11	nt
CC(=O)Oc1cc(C)cc2oc(=O)cc(-c3ccccc3)c12	-9	1	9.1*	1	1
COc1ccc(C2=NS(=O)(=O)N(C)C(C(=O)N3CCN(C)CC3)=C2)cc1	-6	-4	5.9*	-6	3
COc1ccc(C=C2SC(=S)NC2=O)c(OC)c1OC	-8	-16	4.8*	5	2
COc1ccccc1-c1c(C)c(C)nc(N)c1C#N	-2	-2	2	-2	nt
Cc1cc([N+](=O)[O-])ccc1Nc1nc2ccccc2n2cnnc12	2	5	6.4*	3	8.3*
CCCc1cc(=O)n2[nH]c(NCc3ccccc3F)nc2n1	2	0	-1	11	nt
CC1(C(=O)Nc2cccc(C(F)(F)F)c2)Cc2c(-c3ccccc3)ccnc2O1 (centres undefined)	nt	0	1	nt	nt
C/C(=N\Nc1nc(C)cc(C)n1)c1ccc(C)o1	nt	0	2	nt	nt
COc1cccc(/C=C2\Oc3cc(OCC(=O)N4CCC[C@H]4C(=O)O)ccc3C2=O)c1	1	-3	5.7*	-2	5.9*
CCCCc1c(-c2ccccc2OC)ncn1C(C)c1ccccc1 (centres undefined)	nt	nt	-1	nt	nt
COC(=O)C1=C(C)N(Cc2cccc(C(F)(F)F)c2)C(=NCc2cc(OC)c(OC)c(OC)c2)NC1c1ccc(Cl)cc1 (centres undefined)	nt	nt	-1	nt	nt
CC1=CC(=O)C(C(C)C)=C/C1=N/OC(=O)c1cccc([N+](=O)[O-])c1	1	2	2	-5	nt
COC(=O)C1=C(C)N(C)C(=NCc2cc(OC)c(OC)c(OC)c2)NC1c1ccc(Cl)cc1 (centres undefined)	nt	nt	1	nt	nt
N=C1/C(=C/c2cccn2-c2ccc([N+](=O)[O-])cc2)C(=O)N=C2SC=CN12	-5	2	0	-8	nt
S=c1[nH]nc(C2CCCCC2)n1/N=C/c1ccccc1Cl	-6	-2	15*	0	12*
CCN(CC)c1ccc(/C=N/Nc2nn[nH]n2)cc1	-7	-10	6.4*	4	4
Cn1cc(/C=C(\NC(=O)c2ccccc2)C(=O)NCCCN2CCOCC2)c2ccccc21	-1	-6	6.8*	2	5.3*
COCc1[nH]nc2c1C(c1cccc(C(F)(F)F)c1)N(c1ccccc1)C2=O (centres undefined)	nt	nt	1	nt	nt
Oc1ccc(/C=N/NC(=S)Nc2cccnc2)c(O)c1	-8	-5	7.0*	-7	5.2*
Cc1ccc(OCC(=O)NC2CCCC(C)C2C)c([N+](=O)[O-])n1 (centres undefined)	-6	-2	1	-5	nt
O=C(O)c1ccc(N/N=C/c2cccc(F)c2)cc1	9	-2	6.8*	9	6.7*
COc1ccccc1NS(=O)(=O)c1ccc(N/N=C(\C)C(C)C)c([N+](=O)[O-])c1	6	nt	9.2*	-1	4
COC(=O)[C@@H](Cc1ccc(O)cc1)NC(=O)[C@H]1O[C@@H](n2cnc3c(=O)[nH]c(N)nc32)[C@H](O)[C@@H]1O	nt	nt	0	nt	nt
